Screening results (PubChem)
Ecoli rRNA inh: inhibits bacterial ribosomal RNA function over humanized ribosomes. E. coli WT GFP vs humanized-ribosome RFP mutants, fluorescence, 24 h; hits give low values; DMSO median 0, no signal -100. GFP signal change (wild-type ribosome), % (concentration not given with the values). 1.6% of 350,000 active. AID 720706;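 active means significant combined selectivity score with lowered wild-type GFP, culture density cut under 30%, mutant RFP and density less affected; inactive means any of these conditions unmet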
DENV2 CPE: DENV2-induced cell death inhibition | DENV2-infected cells, cytopathic effect rescue, plate reader | CPE inhibition, % at 9.99 µM | 1.7% of 350,000 active; in the data active means CPE inhibition above about 20%, passing the limit was not always enough; inconclusive means no clear call, values can overlap the other calls; tested in BHK-21 cells
CaV13 ICDI inh: Disruptors of the CACNA1D IQ motif to Ca2+-dependent inactivation inhibitor domain association, primary screening, Förster resonance energy transfer in intact living … | HEK cells, CFP/YFP FRET ICDI-IQ, plate reader, 10 min; percent FRET-ratio fall versus neutral wells | inhibition, % at 12.3 µM | 0.098% of 340,000 active | AID 743397;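 active means mean replicate inhibition of at least 30% and at least 1% of replicates passing that level; inconclusive means only one of the two criteria is met; inactive means neither criterion is met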
INS-1E GSIS act: primary screen for activators of insulin secretion dependent on glucose, INS-1E cells, GLuc reporter luminescence; INS-1E GLuc reporter insulin secretion, 2-3 h; activation, % at 16.6 µM; 0.61% of 370,000 active;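 active means lowest replicate activation of at least 40%, so every replicate reaches that level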
ERAP1 inh: blocks human ERAP1 aminopeptidase activity; Q9NZ08; inhibition, % at 10.7 µM; recombinant ERAP1, Leu-AMC fluorescence, 60 min; 0.15% of 340,000 active; AID 652197;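 active means mean replicate inhibition of at least 30%, or all replicates individually reaching that 30% level; inactive means mean below 30% and not every replicate reaching it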
Target sequence (Q9NZ08 whole entry, looked up): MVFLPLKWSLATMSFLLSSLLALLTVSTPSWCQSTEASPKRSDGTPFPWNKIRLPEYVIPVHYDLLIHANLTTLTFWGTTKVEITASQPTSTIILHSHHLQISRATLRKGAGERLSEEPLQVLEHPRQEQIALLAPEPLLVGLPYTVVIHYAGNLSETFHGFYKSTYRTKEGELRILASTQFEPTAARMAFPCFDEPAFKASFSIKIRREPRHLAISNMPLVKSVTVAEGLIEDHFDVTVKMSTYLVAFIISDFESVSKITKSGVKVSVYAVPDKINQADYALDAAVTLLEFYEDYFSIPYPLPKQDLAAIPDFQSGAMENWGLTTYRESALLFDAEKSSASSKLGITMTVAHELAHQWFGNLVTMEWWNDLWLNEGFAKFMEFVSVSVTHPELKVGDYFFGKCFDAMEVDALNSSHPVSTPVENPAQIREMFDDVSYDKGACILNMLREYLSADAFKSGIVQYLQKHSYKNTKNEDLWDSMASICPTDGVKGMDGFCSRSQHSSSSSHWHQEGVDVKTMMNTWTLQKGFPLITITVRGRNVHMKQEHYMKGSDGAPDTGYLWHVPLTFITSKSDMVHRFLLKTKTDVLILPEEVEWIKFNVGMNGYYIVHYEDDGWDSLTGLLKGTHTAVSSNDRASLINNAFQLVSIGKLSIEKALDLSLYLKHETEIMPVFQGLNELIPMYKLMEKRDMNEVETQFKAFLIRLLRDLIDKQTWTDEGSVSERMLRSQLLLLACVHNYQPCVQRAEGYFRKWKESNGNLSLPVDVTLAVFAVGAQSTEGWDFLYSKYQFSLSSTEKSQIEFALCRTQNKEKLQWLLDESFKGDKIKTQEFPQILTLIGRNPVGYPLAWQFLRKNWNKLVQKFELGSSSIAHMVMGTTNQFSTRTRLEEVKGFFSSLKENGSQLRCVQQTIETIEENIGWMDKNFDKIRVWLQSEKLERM
PGC1a acetyl inh: PGC1a acetylation modulation, inhibitor mode; inhibition, % at 15.6 µM; AID 651687; 0.17% of 350,000 active; U2OS PGC1a acetylation, AlphaScreen anti-acetyl-lysine; with virally co-expressed GCN5 acetyltransferase;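 active means every replicate shows inhibition of at least 40%; inconclusive means mean inhibition at least 40% but some replicate below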
AID977621: growth inhibition of wild-type GFP E. coli, dose response, H69 mutant RFP, cherry-pick; shares compounds with Ecoli rRNA inh; E. coli wild-type GFP strain growth, fluorescence, 24 h; activity change, negative = inhibition at 50 µM; 1,900 tested, under 10 active; AID 977621;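 active means Wild-type ribosome reporter drop at least double the humanized mutant ribosome reporter drop, growth loss under a set limit; inconclusive means no clear call, values can overlap the other calls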;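 further: wild-type GFP and H69 mutant RFP strains grown together 50/50 in each well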
AID977628: growth of wild-type and h24-humanized E. coli strains – h24 mutant RFP vs wild-type GFP, cherry-pick, dose response. shares compounds with Ecoli rRNA inh. E. coli WT GFP strain growth, fluorescence, 24 h. activity change, negative = inhibition at 50 µM. 1,900 tested, under 10 active. AID 977628;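 active means compound lowering the normal-ribosome reporter at least twice as much as the humanized-ribosome reporter, growth loss under a set limit; inconclusive means no clear call, values can overlap the other calls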;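 further: wild-type GFP and h24 humanized RFP strains co-cultured 1 to 1 per well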
Large screens that a line does not name were inactive (follow-up assays come after a bar, where shown). A selection: hits, their analogues and other compounds. The true share with any hit is near 3.2%.

CC1(C(=O)NS(=O)(=O)c2cccc(Cl)c2)CCN1C(=O)C1(c2ccc(Cl)cc2)CCC1 (stereo unspecified)	Ecoli rRNA inh -15.8 | AID977621 inactive
COc1ccc(CNC(=O)c2sc3nc4c(c(C(F)(F)F)c3c2N)CCC4)cc1OC	Ecoli rRNA inh -19.3 | AID977621 inactive | AID977628 inactive
COc1ccccc1NC(=O)N1CCCCN2[C@@H](CO)[C@H](c3ccc(C#Cc4ccccc4)cc3)[C@@H]2C1	Ecoli rRNA inh -30 (no result: CaV13 ICDI inh) | AID977621 inactive
CCOC(=O)/C(C(N)=NC)=C(\O)c1ccccc1	none (no result: Ecoli rRNA inh, DENV2 CPE, INS-1E GSIS act, ERAP1 inh)
CCOc1ccccc1/C=C/c1cc(C(=O)O)c2ccccc2n1	Ecoli rRNA inh -23 (no result: ERAP1 inh, PGC1a acetyl inh) | AID977621 inactive
CCN(C[C@H]1N[C@@H](CO)[C@@H]1c1ccc(C2=CCCC2)cc1)C(=O)c1ccncc1	none (no result: CaV13 ICDI inh)
O=C(Nc1cccc(Cl)c1)N1C[C@@H]2[C@H](c3ccccc31)[C@@H](CO)N2C(=O)c1ccncc1	none (no result: CaV13 ICDI inh)
CN1c2ccc(-c3ccccc3)cc2[C@H]2[C@H](CCN2C(=O)c2ccccc2)[C@@H]1CO	DENV2 CPE inconclusive (no result: CaV13 ICDI inh)
O=C(COC(=O)[C@@H]1CCCN1S(=O)(=O)c1ccccc1F)c1ccccc1	Ecoli rRNA inh -16 (no result: PGC1a acetyl inh) | AID977621 inactive | AID977628 inconclusive
COc1ccc(-c2cn3cc(Cl)ccc3n2)cc1OC	Ecoli rRNA inh -27 | AID977628 inconclusive
Brc1cc2c(cc1Br)OCCOCCOCCO2	Ecoli rRNA inh -24 (no result: INS-1E GSIS act) | AID977621 inconclusive
O=C(Nc1cccnc1)c1sc2cccc(F)c2c1Cl	Ecoli rRNA inh -20 | AID977621 inactive | AID977628 inactive
CCOC(=O)c1oc2cc(C)cc(C)c2c1C	none (no result: ERAP1 inh, PGC1a acetyl inh)
Cc1nc(SCC(=O)Nc2ccc3c(c2)OCCO3)nc(C)c1C	Ecoli rRNA inh -18 | AID977621 inactive
C[C@@H]1CN(C)C(=O)Cc2cc(N)ccc2O[C@@H]1CN(C)C(=O)OC(C)(C)C	none (no result: DENV2 CPE, CaV13 ICDI inh, ERAP1 inh, PGC1a acetyl inh)
O=C1OC[C@@H]2CCCN2C(=O)[C@@H](CC(=O)N(CCO)Cc2ccccc2)C/C=C\C[C@H]1Cc1ccc(F)cc1	Ecoli rRNA inh -21.1 | AID977621 inactive | AID977628 inactive
O=C(NCC[C@H]1CC[C@@H](NS(=O)(=O)c2ccccc2)[C@H](CO)O1)c1cc(Cl)cc(Cl)c1	none (no result: CaV13 ICDI inh)
CNC[C@H]1OCCCC[C@H](C)Oc2ccc(NC(=O)Nc3c(C)noc3C)cc2C(=O)N([C@H](C)CO)C[C@@H]1C	none (no result: CaV13 ICDI inh)
COc1ccc2c(c1)[nH]c(=O)c1sc3ccccc3c12	none (no result: Ecoli rRNA inh, DENV2 CPE, CaV13 ICDI inh, INS-1E GSIS act, ERAP1 inh)
C[C@@H]1CN([C@@H](C)CO)S(=O)(=O)c2ccc(C3=CCCC3)cc2O[C@H]1CN(C)S(C)(=O)=O	none (no result: DENV2 CPE, CaV13 ICDI inh, ERAP1 inh)
Cc1ccc(C(=O)Nc2cccc3[nH]c(C(F)(F)F)nc23)cc1	Ecoli rRNA inh -24 | AID977621 inactive
CN(C)CCCN(C(=O)CCOc1ccccc1)c1nc2c(F)cccc2s1	Ecoli rRNA inh -14.1, INS-1E GSIS act 98.9 (no result: ERAP1 inh) | AID977621 inactive | AID977628 inconclusive
Cc1ccc(Nc2cc(C(=O)NCCCN3CCOCC3)c3ccccc3n2)cc1C	Ecoli rRNA inh -22 (no result: PGC1a acetyl inh) | AID977628 inconclusive
C[C@@H]1CCCCO[C@H](CN(C)C(=O)Nc2ccc(F)cc2)[C@@H](C)CN([C@@H](C)CO)C(=O)c2cc(NS(=O)(=O)c3cccs3)ccc2O1	none (no result: CaV13 ICDI inh)
CCCN1[C@@H]2c3ccc(-c4ccccc4F)c(=O)n3C[C@@H]2[C@@H](CO)[C@@H]1C(=O)NCC	none (no result: CaV13 ICDI inh)
COc1ccc(/C=C2\C(=O)NCC(=O)N2Cc2ccccc2)cc1	none (no result: Ecoli rRNA inh, DENV2 CPE, CaV13 ICDI inh, INS-1E GSIS act, ERAP1 inh)
CN1c2ccc(-c3cccc(F)c3)cc2[C@H]2[C@H](CCN2C(=O)c2cccc(F)c2)[C@@H]1CO	none (no result: CaV13 ICDI inh)
